The results in this text go back to ChEMBL document CHEMBL3988442, “University of Dundee, Small-Polar-MMV Screening Library” (2021).

Screen size: about 48,000 compounds; about 13,000 (27%) showed an effect of 50% or more. Some of the results follow.

The assay has as its system Wolbachia pipientis. Description: Anti-Wolbachia Cell-Based Screen. In kind it is functional. On the set-up: scale not given: in the data most compounds retested in dose-response had high values. Particulars: 5 µM.
As for `Cl.Cn1ccnc1N1CCN(C(=O)Cc2ccc(F)cc2)CC1`, the “Percent Effect” value is given as 9.363%.

Regarding `COCc1ncn2c1CN(S(=O)(=O)Cc1ccc(C)cc1)CC2.O=C(O)C(F)(F)F`, the “Percent Effect” value is listed as 14.75%. As to `CCc1noc(C(C)N2CCC(C(=O)Nc3cnn(CC)c3)CC2)n1` (stereo not given), the “Percent Effect” value is listed as 11.99%.

Take `O=C(CC1CCC2(CC1)CCN(Cc1ccncc1)CC2)N1CCCC1.O=C(O)C(F)(F)F`: the “Percent Effect” value is reported as 108.9%. In the case of `CN(C)CCN1C[C@@H]2CN(C(=O)C3CC=CC3)C[C@@H]2C1=O`, the “Percent Effect” value amounted to -2.917%. Under `O=C(CN1CCC(Nc2ncccn2)CC1)Nc1ccccc1` stands -0.5486%; under `CC(C)Nc1nc(N2CCCC2)nc2c1CN(c1ncc(F)cn1)CC2`, 118.9%. In the case of `COCC(O)CN(C)C(=O)c1cccc(-c2csc(C)n2)c1` (stereo not given) it was -1.754%; in that of `CCn1ccc(NC(=O)c2cc(C)on2)n1`, 120%.

With `CS(=O)(=O)NCC(=O)NC(Cc1ccccc1)C1CCCC1` (stereo not given), the “Percent Effect” value is reported as -11.78%.

With `CC(NC(=O)CCCc1ccc(Cl)cc1)c1n[nH]c(=O)[nH]1` (stereo not given), the “Percent Effect” value is on record as 26.11%. In the case of `CCc1nc2c(NCC3COc4ccccc4C3)ncnc2o1` (stereo not given) it was -41.62%. Under `CCN1CCN(C2CCN(Cc3nc4ccccc4o3)CC2)C1=O` stands -0.2621%; under `NC(=O)C(NC(=O)COC1CCCCC1)c1ccccc1` (stereo not given), -9.016%.

As for `Cn1cc(C(C)(O)CNc2ccccn2)cn1` (stereo not given), the “Percent Effect” value is listed as -0.1049%.

With `CCCn1ccc2cc(NC(=O)NCCn3cnnc3CC)ccc21`, the “Percent Effect” value is -13.76%. In the case of `O=C(O)C(F)(F)F.O=C(O)C(F)(F)F.c1cc(CN2CC[C@@H]3[C@@H](CO[C@H]3CN3CCOCC3)C2)cs1` it was 92.79%; in that of `O=C(CN1CCCc2c(F)cc(Br)cc21)N1CCCC1`, -2.164%. Under `Cc1nc(C(C)C)sc1CNC(=O)CCCN1CCCCC1` stands -2.668%.

With `COC(=O)c1ccoc1CN(C)CC(=O)NC1CCS(=O)(=O)C1` (stereo not given), the “Percent Effect” value is reported as 105.9%. For the molecule `N[C@@H](Cc1c[nH]cn1)C(=O)N1CCC(Oc2ccc(F)cc2)CC1`, the “Percent Effect” value is listed as 142.9%. Take `COCCNC(=O)[C@H]1C[C@@](CC(C)C)(C(=O)O)N(C)[C@H]1c1cccnc1`: the “Percent Effect” value came to -5.7%. In the case of `CN(CCc1ccccc1)Cc1nc(Cc2cccc(F)c2)no1` it was -15.79%. For `O=C(O)C(F)(F)F.O=C(O)C(F)(F)F.O=C(O)c1c(-c2ccncc2)ncc2c1CCN(C1CCOC1)C2` (stereo not given), the “Percent Effect” value is on record as -10.9%. In the case of `CCOc1c(Cl)cccc1NCc1cc(C)on1` it was 3.225%; in that of `Nc1cc(N2CCCC(Cc3ccc(F)cc3F)(C(=O)O)C2)ncn1` (stereo not given), -0.2204%; in that of `COCC(=O)N1CCCC1c1nccnc1Nc1ncccn1` (stereo not given), 112.6%. On to `CN(C)CCNc1cc(-c2ncccc2C(F)(F)F)c2cc[nH]c2n1`, for which the “Percent Effect” value was -6.362%. Consider `Cc1ccc(Oc2cc(CN)ccn2)cc1C.Cl`, for which the “Percent Effect” value was 95.86%. Take `O=C(Nc1ccccc1)N1C[C@H]2CC[C@@H]1CN(Cc1ccccc1)C2`: the “Percent Effect” value is on record as -24.67%. Under `Cc1cn2c(n1)CCC(NC(=O)CCCn1cncn1)C2` (stereo not given) stands 102.3%; under `COCCCN(Cc1cnc(-c2cccs2)nc1)C1CCN(C)CC1`, 117%. Under `CCc1noc(C)c1C(=O)N1C[C@H](NS(C)(=O)=O)[C@@H](C2CC2)C1` stands 7.684%. Under `O=C(NCc1cccnc1)NCC(O)c1cccc(C(F)(F)F)c1` (stereo not given) stands -14.42%; under `CCN(CC)S(=O)(=O)N1CCc2nc(C3CCNCC3)ncc2C1.Cl`, 116.7%; under `O=C(C1CC1)N1CCN(Cc2coc(-c3ccc(Cl)cc3)n2)CC1`, 3.08%. On to `CN(C)c1ccc(NC(=O)N2CCc3sccc3C2)cn1`, for which the “Percent Effect” value is -14.46%.

On to `O[C@@H]1C[C@@H](c2nc(Cc3ccccc3)no2)N(Cc2ccc(F)cc2)C1`, for which the “Percent Effect” value is given as 5.892%.

`CS(=O)(=O)N1CCC(Oc2ccc(C(=O)NCC3CCC3)cc2Cl)CC1`: the “Percent Effect” value was -2.678%. On to `CC(C)c1ncc2c(n1)CN(Cc1nc3c(F)cccc3[nH]1)CC2`, for which the “Percent Effect” value is recorded as -0.8884%.

With `CC(C)c1nc(C2CCCN(C(=O)c3ccnc(N(C)C)c3)C2)no1` (stereo not given), the “Percent Effect” value is on record as -3.864%. Turning to `Cc1cc(N2CCC(c3nnc(CN(C)C)n3C3CC3)CC2)ccn1`, the “Percent Effect” value worked out at 1.365%. In the case of `O=C(Cc1ccc2c(c1)CCC2)N1CCCC(n2cccn2)C1` (stereo not given) it was -2.086%; in that of `CN(CCc1noc(C2CC2)n1)C(=O)CCc1cc2n(n1)CCCNC2`, 5.558%. In the case of `O=C(O)C(F)(F)F.O=C(O)C(F)(F)F.O=C(O)C(F)(F)F.c1c[nH]c(CN2CCC3(CC2)COCCN(CCN2CCCC2)C3)c1` it was -16.15%. In the case of `Cc1cc(N2CCCN(Cc3ccc(C)o3)CC2)ccn1` it was -3.581%. Take `CCn1ccnc1CN1CCCn2nc(CNC(=O)C3CCC3)cc2C1`: the “Percent Effect” value was 17.11%.

As for `COc1ncccc1CN1CC[C@@]2(O)CCN(C(=O)C3CCC3)C[C@H]2C1`, the “Percent Effect” value is on record as 6.817%. `CC(C)CCN1CC[C@H](c2nnc(Cc3c[nH]c4ccccc34)o2)C1`: the “Percent Effect” value is given as -3.447%. In the case of `COC(=O)C(NC(=O)CCOC(C)C)c1cc(F)ccc1F` (stereo not given) it was 85.02%; in that of `CSc1cc2c(cc1NC(=O)N(C)Cc1cnn(C)c1)OCCO2`, -6.777%; in that of `Cc1nc(C)n(CC2CN(Cc3cccs3)Cc3nccn3C2)n1.O=C(O)C(F)(F)F` (stereo not given), 12.7%.

On to `O=C1CC2(CCN(Cc3ccc(-c4ccn[nH]4)s3)CC2)CN1`, for which the “Percent Effect” value turned out to be -9.036%. In the case of `O=C(Cc1ccccc1)C1CCCN(Cc2cncn2C2CCCC2)C1` (stereo not given) it was -39.33%; in that of `Cc1ccccc1-n1cnc(Cl)c1C(=O)O`, 65.1%. Take `Cn1cccc1C(=O)N1C[C@@H]2C[C@@H](c3nc(C4CC4)cs3)O[C@@H]2C1.O=C(O)C(F)(F)F`: the “Percent Effect” value is on record as 215.5%. Turning to `CC(=O)N1CCC(N2CC[C@H](c3nc4cc(C)ccc4o3)C2)CC1`, the “Percent Effect” value was -0.1678%. In the case of `CCOc1ncnc2c1CCN(C(=O)c1cnccn1)CC2` it was 5.086%; in that of `COC(=O)NC1(C(=O)NCc2ccc(-c3ccn[nH]3)cc2)CCCC1`, -10.61%. For `CCN1CCN(CC(=O)N2CCOC(Cc3ccc(OC)cc3)C2)CC1` (stereo not given), the “Percent Effect” value turned out to be -7.63%. Take `CN1CCC(C(=O)NCc2nncn2-c2ccccc2)CC1=O` (stereo not given): the “Percent Effect” value was -4.452%. In the case of `CCCC(C#N)NC(=O)Cc1csc(CC)n1` (stereo not given) it was -2.381%; in that of `CC(C)Oc1ccc(CNC(=O)C2CCC(=O)N2)cn1` (stereo not given), 3.42%. In the case of `O=C(CSc1ncccn1)N1C[C@H]2CC[C@@H]1CN(Cc1ccncc1)C2` it was -5.142%; in that of `Cc1n[nH]c(C2CN(CC(=O)NCCc3ccsc3)CCO2)n1` (stereo not given), -13.37%. In the case of `Cc1nc(C2CCN(C[C@H](C)CO)CC2)cc(N2CCOCC2)n1` it was 2.667%; in that of `Cc1nc(CC(=O)N2CCC[C@H]2c2nc(C(C)C)no2)cs1`, -12.82%; in that of `COC(=O)CC(NC(=O)c1cccc(N2CCCC2=O)c1)c1cccs1` (stereo not given), 6.294%.

Regarding `CCN(Cc1nc2c(cnn2C)c(=O)[nH]1)c1cccc(F)c1`, the “Percent Effect” value stood at 1.042%. Under `Cc1cccc(C2(C(=O)NCCCn3cccn3)CC2)c1` stands -18.04%; under `CCCN1CCC(c2nc3ccc(-c4ccccc4)cn3n2)CC1.O=C(O)C(F)(F)F`, 132.6%. Regarding `Cc1nc2c(c(NC(C)C)n1)CCN(C(=O)CCO)CC2`, the “Percent Effect” value is 103%. Consider `COc1cc(C)nc(N2CCN(C(=O)CCc3ccncc3)CC2)n1`, for which the “Percent Effect” value is -15.67%. `CCCc1cc(C(=O)N2CCC3(CC2)CN(CCN(C)C)C(=O)O3)no1`: the “Percent Effect” value is listed as -10.71%. In the case of `CN(C)CC1COCCN1C(=O)c1ccccc1C(=O)c1ccccc1.O=CO` (stereo not given) it was -10.61%; in that of `COc1ccc(-c2cc3nn(CC(=O)NC(C)C)c(=O)n3c(C)n2)cc1`, 109.7%; in that of `O=c1ccc2c([nH]1)CCC(NS(=O)(=O)C1CC1)C2` (stereo not given), 112.2%.

In the case of `COc1ccc(S(=O)(=O)N2CCn3nc(C)nc3C2)cc1C`, the “Percent Effect” value is reported as -5.027%.

As for `COCCOC(=O)N1CCn2nc(CN(C)Cc3nccs3)cc2C1`, the “Percent Effect” value amounted to 91.56%. Regarding `Cc1ccc(CN2Cc3ccnn3CC(COCc3cccnc3)C2)o1` (stereo not given), the “Percent Effect” value turned out to be -8.625%.

As to `CCc1cn[nH]c1C1CCCN(C(=O)c2cc(C#N)c(=O)[nH]c2C)C1` (stereo not given), the “Percent Effect” value is reported as -3.715%. In the case of `CNC(=O)[C@H]1C[C@H]2OCC[C@H]2N(Cc2ccc(F)cc2)C1.O=C(O)C(F)(F)F` it was -9.122%; in that of `CCn1ccc(C(=O)NCCCN2CCOCC2)n1`, -2.896%; in that of `CCCS(=O)(=O)CCN1CCN(C(C#N)c2ccccc2)CC1` (stereo not given), 125.8%. In the case of `COc1c(C)cnc(CNC(=O)CCOCc2ccccc2)c1C` it was 7.332%. For the molecule `COc1cccc(CN2CCCCCC2c2sccc2C)c1O` (stereo not given), the “Percent Effect” value was determined as 115%. Take `CC(C)Cc1cc(C(=O)NCC2CCN(c3ccccc3F)C2)on1` (stereo not given): the “Percent Effect” value is reported as -10.11%. On to `CC(C)[C@]1(O)CN(C(=O)COCC(N)=O)C[C@H]1C`, for which the “Percent Effect” value worked out at 89.06%.

In the case of `CC(C)Nc1cc(N2CCN(Cc3ccccc3)C(CCO)C2)ncn1` (stereo not given), the “Percent Effect” value is 10.47%.

As for `O=C(NC[C@H]1Cn2c(-c3ccccc3)cnc2CO1)C1CCOCC1`, the “Percent Effect” value was -9.795%. As for `CN(C(=O)OC(C)(C)C)C1CCN(C(=O)c2ccc(Cl)o2)C1` (stereo not given), the “Percent Effect” value is recorded as -6.554%. Take `COCCN1CCN(Cc2nnc(-c3occc3C)o2)CC1`: the “Percent Effect” value is given as 0.1537%. As for `O=C1NCCN(CC2CC2)C12CCN(Cc1ccco1)CC2`, the “Percent Effect” value is given as -5.362%.

With `CN(C)CCNC(=O)c1ccc(OC2CCN(CC3CC3)CC2)c(Cl)c1`, the “Percent Effect” value is given as 3.166%. For the molecule `Cn1c(Cn2ccnc2)nnc1C1CCN(Cc2cccnc2N)CC1`, the “Percent Effect” value is -5.827%.
